Compound activity from PubChem BioAssay.
PAFAH2 FP inh: PAFAH2 (human) inhibition | Q99487 | recombinant PAFAH2, FP-rhodamine activity probe, fluorescence polarization | inhibition, % at 3.39 µM | 340,000 compounds, 0.99% hits | AID 492956;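 active means inhibition above the mean over all tested compounds plus 3 SD, cut at about 30% in these data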;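 further: inhibitors block probe labeling of enzyme so polarization drops; 0% = enzyme with DMSO and 100% = wells lacking PAFAH2 protein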
PAFAH1B2 inh: PAFAH1B2 (human) inhibition; recombinant PAFAH1B2, FP-rhodamine activity probe, fluorescence polarization; inhibition, % at 3.39 µM; 340,000 compounds, 1.2% hits; AID 492953;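 active means inhibition above the mean of all tested compounds plus 3 SD, cut at about 24% in these data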;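 further: 0% = enzyme with DMSO and 100% = wells lacking PAFAH1B2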
DSG3 Ab inh: blocks pemphigus antibody binding to human desmoglein-3; P32926; DSG3-coupled beads, scFv-anti-DSG3-GFP binding, flow cytometry; active compounds read low; binding (percent of control), % at 10 µM; 310,000 compounds, 0.48% hits;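 active means binding more than 3 SD below its plate's average and above zero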;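 further: hits lower antibody fragment binding to DSG3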
pPAFAH FP inh: inhibitors of human plasma PAF acetylhydrolase (pPAFAH). recombinant pPAFAH, FP-rhodamine probe fluorescence polarization. inhibition, % at 3.39 µM. 330,000 compounds, 1.5% hits. AID 463082;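 active means inhibition above the mean inhibition across the screen plus 3 SD, cut at about 25% in these data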;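 further: inhibitors block binding of the rhodamine activity-based probe so polarization drops; 0% = enzyme with DMSO and 100% = wells lacking pPAFAH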
Target sequence (Q13093 whole entry, looked up): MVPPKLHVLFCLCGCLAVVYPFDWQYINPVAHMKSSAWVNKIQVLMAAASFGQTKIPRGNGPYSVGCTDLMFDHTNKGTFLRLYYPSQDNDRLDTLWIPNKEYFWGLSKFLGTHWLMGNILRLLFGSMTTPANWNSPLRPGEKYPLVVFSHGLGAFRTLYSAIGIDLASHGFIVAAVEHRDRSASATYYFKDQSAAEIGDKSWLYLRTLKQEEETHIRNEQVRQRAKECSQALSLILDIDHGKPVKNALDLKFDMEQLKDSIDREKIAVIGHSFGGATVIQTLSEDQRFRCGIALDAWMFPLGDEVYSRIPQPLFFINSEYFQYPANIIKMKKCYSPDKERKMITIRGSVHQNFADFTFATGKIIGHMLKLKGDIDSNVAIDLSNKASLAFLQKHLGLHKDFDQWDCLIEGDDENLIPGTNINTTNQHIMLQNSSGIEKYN
PAFAH1B3 inh: inhibitors of human PAFAH1B3 | Q15102 | recombinant PAFAH1B3, FP-rhodamine probe, fluorescence polarization | inhibition, % at 3.39 µM | 340,000 compounds, 0.28% hits | AID 492972;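 active means inhibition above the screen-wide average of all tested compounds plus 3 SD, cut at about 25% in these data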;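 further: 0% = enzyme with DMSO only and 100% = wells lacking PAFAH1B3 protein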
PfM18AAP inh: blocks P. falciparum M18 aspartyl aminopeptidase; recombinant PfM18AAP, H-Glu-NHMec fluorogenic cleavage; inhibition, % at 7.35 µM; 290,000 compounds, 1.2% hits; AID 1822;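 active means inhibition above the campaign mean inhibition over all tested compounds plus 3 SD, cut at about 28% in these data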;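 further: 0% = plate median of test compound wells and 100% = 2 mM ZnCl2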
* hit, by the source's call; . = not tested or not shown; ! = not confirmed by another sample. An excerpt weighted towards active compounds, which were near 3.8% of everything screened.

SMILES	PAFAH2 FP inh	PAFAH1B2 inh	DSG3 Ab inh	pPAFAH FP inh	PAFAH1B3 inh	PfM18AAP inh
NNc1ccc(Cl)nn1	4	5	98	0	4	29*
CC(=O)Nc1ccc(NC(=S)NC(=O)c2ccc(-c3ccccc3)cc2)cc1	.	.	71*	-5	.	.
O=C(Nc1ccc2nc(-c3ccco3)c(-c3ccco3)nc2c1)N1CCCCCC1	.	.	.	69*	.	14
CC(C)(C)c1ccc(OCCCC(=O)NNC(=O)c2ccccc2O)cc1	0	27*	98	28*	9	.
COc1ccc(OCC(=O)NCc2nc(-c3ccccc3)no2)cc1	0	7	99	.	8	.
COc1ccc(NS(=O)(=O)c2ccc(NC(=O)C(CCSC)NC(N)=O)cc2)cc1 (centres undefined)	-6	3	102	31*	-2	-7
O=[N+]([O-])c1ccccc1/C=C/C=N/n1c(-c2ccc(Cl)cc2)n[nH]c1=S	4	0	104	27*	3	9
CCCCNC1=CC(=O)C(=O)c2ccccc21	8	2	99	4	25	0
COC(=O)COc1cccc2c(=O)n(CC(=O)Nc3ccc4c(c3)OCCO4)ccc12	1	3	51*	6	8	0
COc1cc(C(=O)N2CCN(S(=O)(=O)c3cccc(F)c3)CC2)ccc1OCC(=O)N1CCOCC1	-4	-5	87*	2	8	.
O=C(NNC(=O)c1csc(N2CCOCC2)n1)c1ccc(=O)[nH]c1	4	4	104	1	3	.
CC(Sc1n[nH]c(N)n1)C(=O)C12CC3CC(CC(C3)C1)C2 (centres undefined)	8	27*	84	-4	3	-5
COc1ccc(S(=O)(=O)Nc2ccccc2OC)cc1N=Nc1c(O)[nH]c(=S)[nH]c1=O	15	7	125	26*	6	.
CCCc1cc(=O)oc2cc(C)cc(OCC(=O)NC(Cc3ccc(Cl)cc3)C(=O)O)c12 (centres undefined)	-7	27*	103	6	3	-21
CCOc1cccc(-c2nn(-c3ccccc3)cc2/C=C(/C#N)C(=O)NCCCn2ccnc2)c1	-14	-2	97*	4	12	6
N#C/C(=C\c1ccc(-c2cccc([N+](=O)[O-])c2)o1)C(=O)Nc1nc(-c2cccs2)cs1	-1	5	81	33*	3	10
COc1cc(OC)c(NC(=O)Nc2ccc(OC)c(OC)c2)cc1Cl	-11	2	.	1	-1	7
C=CCSc1nnc(C)c(/C=C/Nc2ccc(Cl)cc2)n1	.	.	116	6	.	-7
O=c1[nH]c2c(s1)C(c1cccnc1)C1C3CCC(C3)C1S2 (centres undefined)	1	24	94	2	10	-1
C[c-]1[c-](C)[c-](C)[c-](C)[c-]1C.[Fe].c1cc2nccc(N3CCCC3)[c-]2c1 (centres undefined)	14	4	80*!	6	11	.
O=C(CCc1nc2ccccc2c(=O)[nH]1)OCc1ccc(-c2ccccc2)cc1	-14	-2	7.9*	-3	4	-1
COc1ccc(-c2ccnc3[nH]n(-c4ccccc4)c(=O)c23)cc1	-5	-1	87*	-1	8	7
COc1ccc(OC)c(CN2CCN(C(=O)c3ccc(S(=O)(=O)N4CCCCCC4)cc3)CC2)c1	.	.	102	.	.	.
O=C(NCCCN1CCOCC1)c1ccc(Sc2cccc(Cl)c2)c([N+](=O)[O-])c1	2	-1	100	32*	2	2
Cc1ccccc1N1CCN(C2CCCN(C(=O)c3ccnn3C)C2)CC1 (centres undefined)	-2	8	111	2	3	-2
SMILES	PAFAH2 FP inh	PAFAH1B2 inh	DSG3 Ab inh	pPAFAH FP inh	PAFAH1B3 inh	PfM18AAP inh
O=[N+]([O-])c1ccc(S(=O)(=O)NNC(=S)NCCc2ccccc2)cc1	2	42*	102	7	6	-44
O=C1C=CC(=O)N1c1cccc(-c2ccccc2)c1	-7	-6	106	27*	-3	-42
CC(NS(=O)(=O)c1ccc2c(c1)OCCO2)c1ccccc1 (centres undefined)	6	27*	98	8	6	-13
CCc1ccc(S(=O)(=O)NCCc2csc(-c3ccccc3)n2)s1	-4	39*	119	14	-2	5
CCCCOc1cccc(-c2cc(C(=O)NNC(=S)NCC)c3ccccc3n2)c1	8	5	103	21	4	0
COc1ccc(OCCC(=O)NCc2ccccc2)cc1	3	6	97	-4	11	8
O=C(COc1ccc(F)c(Cl)c1)NC(=O)NC1CCCC1	.	.	99	.	.	.
COc1cc(/C=N/N2CCN(c3ccccc3)CC2)cc(OC)c1OC(C)=O	10	-1	95	8	13	15
O=C(Nc1ccc(NS(=O)(=O)c2ccccc2)cc1)c1ccccc1	10	10	100	34*	-5	-4
CN(C)CCNC(=O)c1cccc(S(=O)(=O)Nc2ccc(F)cc2)c1	-7	0	100	25*	2	-1
CCCCn1c(SCC(=O)N(C)C2CCS(=O)(=O)C2)nc2cc(S(N)(=O)=O)ccc21 (centres undefined)	11	5	87	3	6	1
CC(=O)C1CCC2C3CC=C4CC(SC(=N)N)CCC4(C)C3CCC12C (centres undefined)	-4	-2	106	.	2	.
O=C(COC(=O)C12CC3CC(CC(O)(C3)C1)C2)Nc1ccccc1OC(F)F	21	8	.	4	5	-1
Cc1ccc(S(=O)(=O)N2CCN(C(=S)NCCc3ccccc3)CC2)cc1	2	45*	100	0	10	4
CNC(=O)C[C@@H]1C(=O)N(CCc2ccccc2)CC1(C)C	.	.	95	.	.	.
CC1C/C(=N\NC(=O)c2ccc(NS(=O)(=O)c3ccc(Br)cc3)cc2)CC(C)(C)C1 (centres undefined)	14	26*	101	18	-10	-4
Cc1cccc(NC(=O)NNC(=O)c2ccc3ccccc3c2)c1	8	3	.	.	0	2
CN(Cc1cccs1)C(=O)CCNS(=O)(=O)c1ccc(Br)cc1	10	32*	103	4	14	.
O=C(c1ccc(=O)[nH]n1)N1CCN(S(=O)(=O)c2ccc3ccccc3c2)CC1	4	3	.	-2	4	-8
COc1ccc(NC(=O)c2ccc3ccccc3c2)cc1	7	3	97*	-4	8	-4
